From PubChem
The entries come from a sample that favours hits as a whole.
ST2 inh: inhibitors of human ST2 (IL1RL1) binding to IL-33, primary screen, biochemical, AlphaLISA | Interleukin-1 receptor-like 1 (Homo sapiens), Q01638 | AlphaLISA ST2-Fc/biotin-IL-33 interaction, 1 h | inhibition, % for hits at 17 µM | 2.3% of 78,000 active; in the data active = inhibition above about 30%
Target sequence (Q01638 whole entry, looked up): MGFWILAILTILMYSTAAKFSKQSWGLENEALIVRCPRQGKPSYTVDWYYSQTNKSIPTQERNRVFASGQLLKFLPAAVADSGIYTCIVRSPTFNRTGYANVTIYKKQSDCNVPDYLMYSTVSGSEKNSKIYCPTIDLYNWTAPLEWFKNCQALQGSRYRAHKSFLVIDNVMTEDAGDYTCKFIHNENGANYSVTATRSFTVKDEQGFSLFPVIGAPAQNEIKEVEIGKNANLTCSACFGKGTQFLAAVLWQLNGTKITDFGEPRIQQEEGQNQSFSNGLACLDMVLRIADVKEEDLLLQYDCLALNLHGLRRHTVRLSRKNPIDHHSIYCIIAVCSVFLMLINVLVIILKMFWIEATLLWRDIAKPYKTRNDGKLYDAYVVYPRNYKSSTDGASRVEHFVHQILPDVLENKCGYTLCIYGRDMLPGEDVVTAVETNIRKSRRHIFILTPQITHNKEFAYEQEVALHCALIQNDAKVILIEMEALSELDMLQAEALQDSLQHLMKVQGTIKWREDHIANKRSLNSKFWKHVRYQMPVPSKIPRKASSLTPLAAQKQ
Numbers stand for hits; ! = not confirmed by another sample.

For CCc1ccc(N(CC)S(=O)(=O)c2cccc3nonc23)cc1 the results were ST2 inh inactive.
For COc1ccc(Cl)cc1C(=O)Nc1ccc(Nc2nc(C)cc(Nc3ccccc3)n2)cc1 the results were ST2 inh inactive.
CCc1cccc(NC(=O)c2cc3cc4ccc(OC)cc4nc3o2)c1 was read as ST2 inh inactive.
Screening O=C(O)c1ccc(S(=O)(=O)c2ccccc2)cc1 returned ST2 inh inactive.
Screening O=C1NC2(Nc3ccccc31)C(=O)N(Cc1ccccc1F)c1ccccc12 (stereo not drawn) returned ST2 inh inactive.
N#Cc1c(NC(=O)Cn2cc(Br)c([N+](=O)[O-])n2)sc2c1CCC2 was read as ST2 inh inactive.
CCOc1ccc(-c2c(C#N)c(N)nc(SCC(=O)c3ccc([N+](=O)[O-])cc3)c2C#N)cc1 was read as ST2 inh inactive.
COc1ccc(Nc2cc(C)nc(Nc3ccc(NC(=O)CCCc4ccccc4)cc3)n2)cc1 was read as ST2 inh 31%.
`O=C(c1cc(-c2ccc(Cl)c(Cl)c2)nc2ccccc12)N1CCOCC1` gave ST2 inh inactive.
Screening COc1ccc2c(=O)c(-c3ccccc3Cl)c(C(F)(F)F)oc2c1 returned ST2 inh inactive.
`CC/C=C(\C)c1c(-c2ccccc2)ncn1Cc1nc(COC)no1` gave ST2 inh inactive.
For CC1CCC2C(=O)N(c3ccc(Cl)cc3O)C(=O)C2C1 (stereo not drawn) the results were ST2 inh inactive.
`COc1cc(C(=O)Nc2ccc(Cl)cc2)cc(OC)c1OC` gave ST2 inh inactive.
`CCOC(=O)c1c(NC(=O)C2CCCC2)sc(C(C)=O)c1C` gave ST2 inh inactive.
For O=C(Nc1nnc(-c2ccc(Br)cc2)s1)c1ccc(Cl)cc1 the results were ST2 inh inactive.
`Cc1c(CN2CCC3(CC2)C(=O)N(C(C)C)C(=O)N3CCC(C)C)cnn1C` gave ST2 inh inactive.
`Cc1ccc(C2=N/C(=C\c3ccc(N(C)C)cc3)C(=O)O2)cc1[N+](=O)[O-]` gave ST2 inh 30.0%.
CC(C)C1CN(C(=O)c2ccccc2-n2cncn2)CCC(=O)N1CC1CC1 (stereo not drawn) was read as ST2 inh inactive.
`CCOc1cc(/C=C2\C(=O)NC(=O)N(c3ccccc3)C2=O)ccc1O` gave ST2 inh inactive.
`COc1ccc(/C=C/c2nc(-c3ccccc3O)n(-c3ccccc3)n2)cc1OC` gave ST2 inh 36.0%.
Nc1nc2n(n1)C(c1ccco1)CC(c1ccc(F)cc1)N2 (stereo not drawn) was read as ST2 inh inactive.
`Cc1ccc2oc(-c3ccc(NC(=O)c4ccc5c(c4)OCCO5)cc3O)nc2c1` gave ST2 inh 32.0%.
CCCOc1ccc2c(oc(=O)c3ccccc32)c1C was read as ST2 inh inactive.
Screening O=C1c2cccc([N+](=O)[O-])c2C(=O)N1C1CCCCCCC1 returned ST2 inh 36.0%.
Screening O=C(COc1cc(=O)n2c(n1)SCCC2)c1ccccc1 returned ST2 inh 64.0%.
Screening COc1cccc(C2CC(c3ccc(Br)cc3)=NN2C(=O)CCCC(=O)O)c1OC (stereo not drawn) returned ST2 inh inactive.
`O=C(c1ccc(N2CCC(NCC3(N4CCOCC4)CCCC3)CC2)cc1)N1CCCC(O)C1` (stereo not drawn) gave ST2 inh 31%.
CCC(=O)N1CCc2cc(Br)cc(S(=O)(=O)N3CCCC3)c21 was read as ST2 inh inactive.
For C=C(C)CC(Nc1ccc(OC)cc1)c1ccco1 (stereo not drawn) the results were ST2 inh 37%.
NNC(=O)C(=O)Nc1nc(-c2ccc(Br)cc2)cs1 was read as ST2 inh inactive.
`CC(Oc1ccccc1)C(=O)Nc1c(C(=O)Nc2ccccc2F)oc2ccccc12` (stereo not drawn) gave ST2 inh inactive.
Screening O=[N+]([O-])c1ccccc1CN1CCN(c2ncccn2)CC1 returned ST2 inh 31%.
`Cc1cc(C=C2C(=O)N(C)C(=O)N(C)C2=O)c(C)n1-c1ccc(Cl)c(Cl)c1` gave ST2 inh inactive.
CCOc1ccc(CCCN=C(N)N)cc1Cl was read as ST2 inh inactive.
`O=C(Nc1cc2c(ccc3ccccc32)oc1=O)c1ccc(Cl)cc1` gave ST2 inh inactive.
For O=C(c1ccc(OC2CCN(Cc3ccccn3)CC2)cc1)N1CCN(C2CCCC2)CC1 the results were ST2 inh inactive.
For O=C(CN(c1cccc(Cl)c1)S(=O)(=O)c1ccccc1)NCC1CCCO1 (stereo not drawn) the results were ST2 inh inactive.
For CC(=O)N(CN1C(=O)c2ccc(Br)cc2C1=O)c1cccc(C(=O)O)c1 the results were ST2 inh 45.0%.
Cc1cccc(-c2nsc(SCC(=O)c3ccccc3)n2)c1 was read as ST2 inh inactive.
Cn1c(=O)c2c(-c3ccccc3)n(N)cc2n(C)c1=O was read as ST2 inh inactive.
Screening O=C(CC1(O)C(=O)Nc2ccc(Br)cc21)c1cccc([N+](=O)[O-])c1 (stereo not drawn) returned ST2 inh inactive.
For COc1ccc(CC(=O)N2N=C(C)CC2(O)c2cccnc2)cc1 (stereo not drawn) the results were ST2 inh inactive.
Screening COC(=O)Cn1cnc2scc(-c3ccc(F)cc3)c2c1=O returned ST2 inh inactive.
`O=S(=O)(c1cccc(Cl)c1)N1CCN(c2cc(-c3ccc(F)cc3)ncn2)CC1` gave ST2 inh inactive.
Screening CNC(=O)c1cccc(-c2cc(NCc3cccnc3)nc3[nH]ccc23)c1 returned ST2 inh inactive.
For CCSC1=N/C(=C\c2ccc(C(=O)O)cc2)C(=O)S1 the results were ST2 inh inactive.
O=C(c1ccc(Cl)cc1OC1CCN(Cc2ccccc2F)CC1)N1CCCCC1 was read as ST2 inh inactive.
For COc1ccc2nc(Cl)c(Cl)nc2c1 the results were ST2 inh inactive.
Screening NC(=O)CCNC(=O)C1=C[C@@H](NC(=O)Cc2cccs2)[C@@H](O)[C@H](O)C1 returned ST2 inh inactive.
Screening Cc1ccc(NC(=O)CC2SC(=Nc3ccccc3)NC2=O)c(C)c1 (stereo not drawn) returned ST2 inh inactive.
Fc1ccc(Nc2cccc3nccnc23)cc1 was read as ST2 inh 49.0%.
`COc1ccc(C2CC(c3cccs3)=NN2C(=O)CSc2c[nH]c3ccccc23)cc1` (stereo not drawn) gave ST2 inh inactive.
CS(=O)(=O)CC[C@H](NC(=O)C1=C[C@@H](NC(=O)[C@@H]2C[C@@H](O)CN2)[C@@H](O)[C@H](O)C1)C(N)=O was read as ST2 inh inactive.
`Cc1ccc(F)c(-c2ncccc2C(=O)N2CCCC2)c1` gave ST2 inh inactive.
COCCCNC(=O)c1cnc2n(c1=O)CCS2 was read as ST2 inh inactive.
O=C(NCc1cccnc1)C1CCN(C2CCN(Cc3c(F)ccc(F)c3F)CC2)CC1 was read as ST2 inh inactive.
Screening Cc1nn(-c2ccccc2)c2c1C(c1ccncc1)C(C#N)=C(N)O2 (stereo not drawn) returned ST2 inh 38%.
Screening Nc1nc(-c2ccccc2)cs1 returned ST2 inh inactive.
Screening CCCCOc1ccc(S(=O)(=O)N2CCSC2c2cc(OC)ccc2OC)cc1 (stereo not drawn) returned ST2 inh inactive.
`Brc1cnc2nc(COc3ccccc3)[nH]c2c1` gave ST2 inh 35%.
Cc1ccc(-c2csc(NC(=O)c3ccc(S(=O)(=O)N4CCc5ccccc54)cc3)n2)o1 was read as ST2 inh 39.0%.
